In PubChem BioAssay:
For some assays here: Entries with a potency or affinity are not part of this list. Calls of active or inactive are those of the source. Unless noted, the rule behind the calls is not given here.

Legend:
[1] = antimalarial activity against Dd2 strain (AID 2302;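 active = growth inhibition above 50% at the single 2 µM test dose, taken to imply half-maximal potency below 2 µM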;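 note: 0% = DMSO untreated growth and 100% = chloroquine plus artemisinin killed control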); conditions: P. falciparum Dd2 in RBCs, LDH growth readout, 72 h; at 2 µM; active compounds read high
[2] = human hepatoma cell viability loss – ATP luminescence, cytotoxicity control for P. falciparum antimalarial project, primary screen (AID 2303;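 active = inhibition above 50%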;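 note: 0% = DMSO wells and 100% = digitonin-killed cells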); conditions: HepG2 viability, 24-48 h, at 10 µM, active compounds read high
[3] = molecular target: L-lactate dehydrogenase (Plasmodium falciparum (isolate CDC / Honduras)) (UniProt Q27743); test: PfLDH activity inhibition – cell lysate, 3D7 strain, counter-screen for P. falciparum growth inhibition project (AID 2304);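 note: 0% = vehicle and 100% = reference inhibitor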; conditions: P. falciparum 3D7 crude extract, LDH APAD/NBT absorbance; at 2 µM; active compounds read high
Chain of L-lactate dehydrogenase (Plasmodium falciparum (isolate CDC / Honduras)) (Q27743 whole entry, looked up): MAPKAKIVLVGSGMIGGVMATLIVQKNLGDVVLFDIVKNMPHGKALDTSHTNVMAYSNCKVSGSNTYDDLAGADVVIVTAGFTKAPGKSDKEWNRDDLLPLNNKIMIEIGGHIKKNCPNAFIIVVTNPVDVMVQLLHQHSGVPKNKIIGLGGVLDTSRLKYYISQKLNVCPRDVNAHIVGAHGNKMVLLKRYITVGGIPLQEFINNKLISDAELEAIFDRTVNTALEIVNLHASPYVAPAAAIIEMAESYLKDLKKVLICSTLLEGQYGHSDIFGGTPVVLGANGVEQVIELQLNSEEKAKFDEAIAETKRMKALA

[4] = inhibition of 3D7 malaria parasite growth – strain 3D7 (AID 2306);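 note: 0% = DMSO wells and 100% = chloroquine plus artemisinin control wells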; conditions: P. falciparum 3D7 erythrocytic growth, LDH absorbance, 72 h; at 2 µM; active compounds read high
[5] = molecular target: Calcium-dependent protein kinase 1 (Plasmodium falciparum (isolate 3D7)) (UniProt P62344); test: PfCDPK1 kinase inhibitors, biochemical, TCAMS library (AID 1159585; cut-off not given, nearly all actives have IC50 up to about 0.98 µM;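 note: inhibitors leave more ATP so luminescence rises with inhibition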); conditions: recombinant PfCDPK1, Kinase-Glo ATP depletion luminescence
Chain of Calcium-dependent protein kinase 1 (Plasmodium falciparum (isolate 3D7)) (P62344 whole entry, looked up): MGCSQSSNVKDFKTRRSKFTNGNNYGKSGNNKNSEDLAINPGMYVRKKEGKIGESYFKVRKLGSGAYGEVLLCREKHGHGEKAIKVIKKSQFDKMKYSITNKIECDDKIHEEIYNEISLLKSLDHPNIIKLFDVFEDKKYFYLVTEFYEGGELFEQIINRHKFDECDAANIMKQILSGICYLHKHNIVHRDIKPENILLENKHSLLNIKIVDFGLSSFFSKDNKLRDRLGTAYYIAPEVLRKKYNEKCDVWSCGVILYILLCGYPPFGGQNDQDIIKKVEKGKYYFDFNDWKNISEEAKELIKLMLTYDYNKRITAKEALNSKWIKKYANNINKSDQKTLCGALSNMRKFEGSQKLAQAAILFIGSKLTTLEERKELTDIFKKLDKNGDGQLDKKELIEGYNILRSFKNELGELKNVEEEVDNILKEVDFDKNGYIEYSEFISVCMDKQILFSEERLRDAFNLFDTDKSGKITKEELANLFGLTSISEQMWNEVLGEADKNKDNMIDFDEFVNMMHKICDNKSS

[6] = molecular target: Plasmodium falciparum protein kinase 6 (PK6, PF3D7_1337100) (UniProt Q8IDW1); test: PfPK6 kinase inhibitors, biochemical, TCAMS library (AID 1159586); conditions: recombinant PfPK6, Kinase-Glo ATP depletion luminescence
Chain of Plasmodium falciparum protein kinase 6 (PK6, PF3D7_1337100) (Q8IDW1 1-305): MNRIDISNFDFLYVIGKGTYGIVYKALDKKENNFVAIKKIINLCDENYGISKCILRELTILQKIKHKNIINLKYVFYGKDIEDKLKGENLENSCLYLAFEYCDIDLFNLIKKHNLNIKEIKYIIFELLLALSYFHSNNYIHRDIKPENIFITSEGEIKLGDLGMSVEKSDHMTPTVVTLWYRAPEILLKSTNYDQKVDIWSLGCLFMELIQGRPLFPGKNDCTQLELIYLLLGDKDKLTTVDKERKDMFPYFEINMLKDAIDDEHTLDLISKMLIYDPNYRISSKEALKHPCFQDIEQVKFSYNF

[7] = molecular target: Protein kinase 7 (PK7), Plasmodium falciparum 3D7 (PF3D7_0213400) (UniProt Q7YTF7); test: inhibition of Plasmodium PK7 catalytic activity – biochemical, TCAMS antimalarial set, Kinase-Glo luminescence (AID 1159587); conditions: recombinant PfPK7, Kinase-Glo ATP depletion luminescence
Chain of Protein kinase 7 (PK7), Plasmodium falciparum 3D7 (PF3D7_0213400) (Q7YTF7 1-343): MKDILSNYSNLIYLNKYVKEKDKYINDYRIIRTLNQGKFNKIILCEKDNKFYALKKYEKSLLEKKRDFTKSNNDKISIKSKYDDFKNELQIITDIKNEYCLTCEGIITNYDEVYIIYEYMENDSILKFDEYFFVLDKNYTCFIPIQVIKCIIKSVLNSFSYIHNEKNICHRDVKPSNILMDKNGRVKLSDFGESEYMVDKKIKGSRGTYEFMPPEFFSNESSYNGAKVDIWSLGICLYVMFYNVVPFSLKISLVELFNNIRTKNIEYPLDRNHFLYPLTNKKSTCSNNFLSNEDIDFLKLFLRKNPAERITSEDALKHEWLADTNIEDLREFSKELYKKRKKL

[8] = molecular target: Calcium-dependent protein kinase 4 (Plasmodium falciparum (isolate 3D7)) (UniProt Q8IBS5); test: PfCDPK4 kinase inhibitors, biochemical, TCAMS library (AID 1159588; cut-off not given, nearly all actives have IC50 up to about 0.91 µM); conditions: recombinant PfCDPK4, Kinase-Glo ATP depletion luminescence
Chain of Calcium-dependent protein kinase 4 (Plasmodium falciparum (isolate 3D7)) (Q8IBS5 whole entry, looked up): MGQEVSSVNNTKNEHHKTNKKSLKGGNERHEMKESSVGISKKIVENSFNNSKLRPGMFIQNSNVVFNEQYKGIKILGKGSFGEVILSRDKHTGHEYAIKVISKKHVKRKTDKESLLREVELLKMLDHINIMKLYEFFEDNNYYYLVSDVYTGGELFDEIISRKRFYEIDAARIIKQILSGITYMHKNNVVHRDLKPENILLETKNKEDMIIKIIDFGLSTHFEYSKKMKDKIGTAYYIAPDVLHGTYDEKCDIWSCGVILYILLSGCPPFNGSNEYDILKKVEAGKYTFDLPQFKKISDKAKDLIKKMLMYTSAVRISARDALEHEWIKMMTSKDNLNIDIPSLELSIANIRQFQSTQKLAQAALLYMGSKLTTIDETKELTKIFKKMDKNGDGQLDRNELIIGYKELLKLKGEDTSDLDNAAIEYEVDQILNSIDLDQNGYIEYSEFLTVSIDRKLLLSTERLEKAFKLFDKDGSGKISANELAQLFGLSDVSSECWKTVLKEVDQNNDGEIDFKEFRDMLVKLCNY

COc1ccc(S(=O)(=O)NCC2CCCN(CCCCCNC(=O)/C=C/c3ccc(Cl)c(Cl)c3)C2)cc1 (stereo not given)
active: inhibition [2] 53% | growth inhibition [4] 81%
inactive: growth inhibition [1] 1% | inhibition [3] 1% | outcome [5] | outcome [6] | outcome [7] | outcome [8]

CC(C)C[C@H](NC(=O)c1cc2ccccc2s1)C(=O)N[C@H]1CCN(Cc2ccc(I)c(OC3CCN(C)C3)c2)C1 (stereo not given in full)
inactive: inhibition [3] 4% | outcome [5] | outcome [6] | outcome [7] | outcome [8]
active: growth inhibition [1] 95% | inhibition [2] 99% | growth inhibition [4] 100%

Cc1cc(=O)[nH]c(NC#N)n1
active: growth inhibition [4] 99%
inactive: growth inhibition [1] 3% | inhibition [2] 8% | inhibition [3] 0% | outcome [5] | outcome [6] | outcome [7] | outcome [8]

COc1ccc(NC(=O)Nc2ccc(-c3ccccc3)cc2)cc1Cn1nc(Cl)c(N2CCCNCC2)cc1=O
active: growth inhibition [1] 84% | growth inhibition [4] 102%
inactive: inhibition [2] 18% | inhibition [3] 0% | outcome [5] | outcome [6] | outcome [7] | outcome [8]

CC1CCCN(Cc2c(O)ccc3c(=O)c(-c4nc5ccccc5s4)c(N)oc23)C1 (stereo not given)
active: growth inhibition [1] 99% | growth inhibition [4] 100%
inactive: inhibition [2] 20% | inhibition [3] -2% | outcome [5] | outcome [6] | outcome [7] | outcome [8]

C=CCCCNCC(NCCCNc1cc(=O)c2ccccc2[nH]1)c1cc(Br)cc(Br)c1 (stereo not given)
active: growth inhibition [4] 94%
inactive: growth inhibition [1] 19% | inhibition [2] -3% | inhibition [3] -1% | outcome [5] | outcome [6] | outcome [7] | outcome [8]

COc1cccc(Nc2nc(Nc3cccc(C#N)c3)cc(-c3ccncc3)n2)c1
active: growth inhibition [4] 100%
inactive: growth inhibition [1] 46% | inhibition [2] 28% | inhibition [3] 1% | outcome [5] | outcome [6] | outcome [7] | outcome [8]

O=C(Nc1cccc(-c2ccc(CN3CCC(O)CC3)cc2)c1)c1cccc(Cl)c1
inactive: growth inhibition [1] 2% | inhibition [2] 11% | inhibition [3] -11% | outcome [5] | outcome [6] | outcome [7] | outcome [8]
active: growth inhibition [4] 96%

CN(C)CCCNc1c2ccccc2nc2ccccc12
active: growth inhibition [4] 91%
inactive: growth inhibition [1] 4% | inhibition [2] 31% | inhibition [3] -3% | outcome [5] | outcome [6] | outcome [7] | outcome [8]

O=C(Nc1ccc(Cl)c(-c2nc3ccccc3[nH]2)c1)c1ccc(-c2ccc(Cl)cc2)o1
inactive: growth inhibition [1] 22% | inhibition [2] 16% | inhibition [3] 0% | outcome [5] | outcome [6] | outcome [7] | outcome [8]
active: growth inhibition [4] 89%

O=C(N1CCN(c2cccc(C(F)(F)F)c2)CC1)C(Cl)(Cl)Cl
active: growth inhibition [4] 89%
inactive: growth inhibition [1] 35% | inhibition [2] -8% | inhibition [3] 2% | outcome [5] | outcome [6] | outcome [7] | outcome [8]

O=C(Nc1ccccc1Oc1ccccc1)NC1CCN(c2ccnc3cc(Cl)ccc23)C1 (stereo not given)
inactive: inhibition [2] -1% | inhibition [3] 0% | outcome [5] | outcome [6] | outcome [7] | outcome [8]
active: growth inhibition [1] 74% | growth inhibition [4] 99%

CCOc1cccc2nc(NCCCNCc3ccc(Cl)c(Cl)c3)cc(NCCCNCc3ccc(Cl)c(Cl)c3)c12
active: growth inhibition [1] 58% | inhibition [2] 96% | growth inhibition [4] 98%
inactive: inhibition [3] -5% | outcome [5] | outcome [6] | outcome [7] | outcome [8]

Cc1cc2ncn(-c3nccc(NCc4cccnc4)n3)c2cc1C
active: growth inhibition [1] 98% | growth inhibition [4] 99%
inactive: inhibition [2] -2% | inhibition [3] -4% | outcome [5] | outcome [6] | outcome [7] | outcome [8]

O=C(Nc1ccc2c(c1)CCNCC2)c1ccc(-c2ccc(Cl)cc2)cc1
inactive: growth inhibition [1] 38% | inhibition [3] 0% | outcome [5] | outcome [6] | outcome [7] | outcome [8]
active: inhibition [2] 71% | growth inhibition [4] 96%

CCCCCN1CCCN(Cc2cccc(NC(=O)c3ccc4ccccc4c3)c2)CC1
inactive: growth inhibition [1] 16% | inhibition [2] 27% | inhibition [3] -5% | outcome [5] | outcome [6] | outcome [7] | outcome [8]
active: growth inhibition [4] 86%

COc1cc(CCCON2C(N)=NC(N)=NC2(C)C)cc(OC)c1OC
inactive: inhibition [3] -2% | outcome [5] | outcome [6] | outcome [7] | outcome [8]
active: growth inhibition [1] 94% | inhibition [2] 68% | growth inhibition [4] 98%

Cc1nc2nc(N)nc(N)c2c(C)c1Cc1ccccc1Br
inactive: growth inhibition [1] 2% | inhibition [3] 1% | outcome [5] | outcome [6] | outcome [7] | outcome [8]
active: inhibition [2] 65% | growth inhibition [4] 92%

COc1ccc(-c2cnc3ccc(NCc4ccc(F)cc4)nn23)cc1OC
active: growth inhibition [1] 99% | growth inhibition [4] 97%
inactive: inhibition [2] 35% | inhibition [3] -2% | outcome [5] | outcome [6] | outcome [7] | outcome [8]

CC1CCC(NCc2ccc3c(CNC4CCC(C)CC4)c(O)ccc3c2O)CC1 (stereo not given)
inactive: inhibition [2] 4% | inhibition [3] -2% | outcome [5] | outcome [6] | outcome [7] | outcome [8]
active: growth inhibition [1] 99% | growth inhibition [4] 101%

CN(CCCN(C)c1cc(NC(=O)c2cccc(F)c2)ccn1)Cc1cccc(O)c1
active: growth inhibition [4] 92%
inactive: growth inhibition [1] 4% | inhibition [2] -3% | inhibition [3] -1% | outcome [5] | outcome [6] | outcome [7] | outcome [8]

CCc1sc(N2CCC(C)CC2)nc1C(=O)Nc1ccc(F)cc1C(F)(F)F
inactive: inhibition [2] 1% | inhibition [3] 2% | outcome [5] | outcome [6] | outcome [7] | outcome [8]
active: growth inhibition [1] 65% | growth inhibition [4] 94%

CSC1=NC(=Nc2ccccc2C)C2(CCC(C(C)(C)C)CC2)N1c1ccccc1Cl (stereo not given)
inactive: inhibition [2] 3% | inhibition [3] 4% | outcome [5] | outcome [6] | outcome [7] | outcome [8]
active: growth inhibition [1] 89% | growth inhibition [4] 96%

CCOC(=O)C1=C(C)NC(Cn2ccnc2)=C(C(=O)OCC)C1c1ccc(C(C)(C)C)cc1 (stereo not given)
active: growth inhibition [4] 100%
inactive: growth inhibition [1] 33% | inhibition [2] 8% | inhibition [3] -10% | outcome [5] | outcome [6] | outcome [7] | outcome [8]

O=c1c(Br)ccccc1Br
inactive: growth inhibition [1] 41% | inhibition [3] 0% | outcome [5] | outcome [6] | outcome [7] | outcome [8]
active: inhibition [2] 98% | growth inhibition [4] 94%

CCN(CC)CCN(Cc1ccc(-c2ccc(C(F)(F)F)cc2)cc1)C(=O)Cn1c(CCc2cccc(F)c2F)nc(=O)c2cc(C)ccc21
inactive: growth inhibition [1] 43% | inhibition [2] 19% | inhibition [3] 0% | outcome [5] | outcome [6] | outcome [7] | outcome [8]
active: growth inhibition [4] 95%

Cc1ccc(NC(=O)c2ccc3ncccc3c2)cc1OC1CCN(Cc2ccc(F)cc2)CC1
inactive: growth inhibition [1] 22% | inhibition [2] 6% | inhibition [3] 1% | outcome [5] | outcome [6] | outcome [7] | outcome [8]
active: growth inhibition [4] 91%

CN1CCN(c2ccnc3cc4c(cc23)N(C(=O)Nc2ccc3c(c2)CCCC3=O)CC4)CC1
inactive: inhibition [2] 5% | inhibition [3] -5% | outcome [5] | outcome [6] | outcome [7] | outcome [8]
active: growth inhibition [1] 64% | growth inhibition [4] 100%

CC1CC(NCCCNc2cc(=O)c3ccccc3[nH]2)c2c1cc(Cl)c(Cl)c2Cl (stereo not given)
inactive: inhibition [2] 1% | inhibition [3] 3% | outcome [5] | outcome [6] | outcome [7] | outcome [8]
active: growth inhibition [1] 70% | growth inhibition [4] 98%

Brc1cc2c(cc1C=NNc1nc(Nc3ccccc3)nc(Nc3ccccc3)n1)OCO2
inactive: growth inhibition [1] 32% | inhibition [2] -7% | inhibition [3] 1% | outcome [5] | outcome [6] | outcome [7] | outcome [8]
active: growth inhibition [4] 100%

Cc1cccc2[nH]c(-c3ccc(-c4cccc(CNCCCN5CCCC5=O)c4)cc3)nc12
inactive: growth inhibition [1] 3% | inhibition [2] 6% | inhibition [3] -8% | outcome [5] | outcome [6] | outcome [7] | outcome [8]
active: growth inhibition [4] 96%

Oc1cccc(Nc2nc(NCc3ccco3)c3ccccc3n2)c1
inactive: inhibition [2] 9% | inhibition [3] 0% | outcome [5] | outcome [6] | outcome [7] | outcome [8]
active: growth inhibition [1] 74% | growth inhibition [4] 103%

NC(=O)NC(=O)C=Cc1ccco1
inactive: growth inhibition [1] -3% | inhibition [2] 32% | inhibition [3] -7% | outcome [5] | outcome [6] | outcome [7] | outcome [8]
active: growth inhibition [4] 97%

CCCC1(NC[C@@H](O)[C@H](Cc2ccccc2)NC(=O)c2cc(NCC)cc(N3CCCCS3(=O)=O)c2)CCC1
inactive: inhibition [2] -8% | inhibition [3] -1% | outcome [5] | outcome [6] | outcome [7] | outcome [8]
active: growth inhibition [1] 86% | growth inhibition [4] 100%

COCCn1c(C)nc2ccccc2c1=O
inactive: inhibition [2] -3% | inhibition [3] -3% | outcome [5] | outcome [6] | outcome [7] | outcome [8]
active: growth inhibition [1] 67% | growth inhibition [4] 89%

Nc1c(Cl)cc(C(O)CNCCCCCCCCCc2ccccn2)cc1Cl (stereo not given)
active: growth inhibition [1] 83% | growth inhibition [4] 98%
inactive: inhibition [2] 9% | inhibition [3] 2% | outcome [5] | outcome [6] | outcome [7] | outcome [8]

Cc1cc(Nc2ccc(Cl)cc2)n2nc(C(F)(F)F)nc2n1
active: growth inhibition [1] 95% | growth inhibition [4] 97%
inactive: inhibition [2] 5% | inhibition [3] -1% | outcome [5] | outcome [6] | outcome [7] | outcome [8]

O=c1cc(NCCCNCc2scc(I)c2I)[nH]c2ccccc12
active: growth inhibition [1] 73% | growth inhibition [4] 100%
inactive: inhibition [2] -16% | inhibition [3] -1% | outcome [5] | outcome [6] | outcome [7] | outcome [8]

CS(=O)(=O)Cc1ccc(Nc2nccc(NC3CCN(c4nccc(C(F)(F)F)n4)CC3)n2)cc1
active: growth inhibition [4] 88%
inactive: growth inhibition [1] 23% | inhibition [2] 34% | inhibition [3] -3% | outcome [5] | outcome [6] | outcome [7] | outcome [8]

O=C(Nc1cccc(-c2ccc(-c3nc4ccc(F)cc4[nH]3)cc2)c1)c1ccoc1
inactive: growth inhibition [1] 6% | inhibition [2] 39% | inhibition [3] -7% | outcome [5] | outcome [6] | outcome [7] | outcome [8]
active: growth inhibition [4] 85%
